Assay [1] can be described thus: A549 cell viability effects, profiling panel, calcein-AM fluorescence, 48 h, basal (AID 1162). Also: test concentration not given here. The following applies: higher = more signal.
A short description of assay [2]: adipocyte viability effects, profiling panel, cell-based, 3T3-L1 adipocytes, calcein-AM fluorescence, 48 h, basal (AID 1163). Also: test concentration not given here. The following applies: 3T3-L1 adipocytes viability, higher = more signal.
Assay [3] can be described thus: HepG2 cell viability effects, profiling panel, calcein-AM fluorescence, 48 h, basal (AID 1164). Also: test concentration not given here. The following applies: higher = more signal.
Assay [4] is described as follows: MM1S cell viability effects, profiling panel, calcein-AM fluorescence, 48 h, basal (AID 1165).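 Also: viability of MM1S multiple myeloma cells under basal unstimulated conditions; test concentration not given here.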 The note with it: higher = more signal.
Assay [5] can be described thus: basal RPMI8226 viability, no added stimulus, profiling panel, cell-based, calcein-AM fluorescence, 48 h, PK04 Diversity Set (AID 1166).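 Also: cells grown under basal conditions without added stimulus; test concentration not given here.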 The following applies: RPMI8226 myeloma viability, higher = more signal.
The nature of assay [6]: basal HepG2 mitochondrial membrane potential changes, profiling panel, cell-based, JC-1 fluorescence, 24 h, 100 nL compound (AID 1167). Also: test concentration not given here. The note with it: higher = more signal.
Assay [7] can be described thus: basal 3T3-L1 adipocyte mitochondrial potential changes, profiling panel, cell-based, JC-1 fluorescence, 3T3-L1 adipocytes, 24 h, 100 nL compound (AID 1168). Also: test concentration not given here. The note with it: JC-1 mitochondrial fluorescence, higher = more signal, called active from +8 up or from −8 down.
Assay [8] can be described thus: basal RPMI8226 mitochondrial membrane potential changes, profiling panel, cell-based, JC-1 fluorescence, 24 h, 100 nL compound (AID 1169). Also: test concentration not given here. The following applies: RPMI8226 myeloma, JC-1 mitochondrial potential fluorescence, higher = more signal.
Assay [9] in a line: basal MM1S mitochondrial membrane potential changes, profiling panel, cell-based, JC-1 fluorescence, 24 h, 100 nL compound (AID 1170). Also: test concentration not given here. The note with it: higher = more signal.
Assay [10] in a line: A549 lung cancer cell viability effects, profiling panel, resazurin fluorescence, 24 h, PK04 Diversity Set (AID 1171). Also: test concentration not given here. The following applies: higher = more signal, called active from +8 up or from −8 down.
A short description of assay [11]: HepG2 liver cancer cell viability effects, profiling panel, resazurin fluorescence, 24 h, PK04 Diversity Set (AID 1172). Also: test concentration not given here. The note with it: higher = more signal.
Assay [12] can be described thus: basal S. cerevisiae growth modulation, no modifier, primary screen, OD600, strain BY4716, 24 h, basal condition (AID 1173). The note with it: OD600, 24 h, higher = more signal, called active from +8 up or from −8 down.
A short description of assay [13]: MM1S myeloma cell viability, profiling panel, resazurin fluorescence, basal, 24 h, PK04 Diversity Set (AID 1174).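 Also: MM1S multiple myeloma cell line; test concentration not given here.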 The note with it: higher = more signal, called active from +8 up or from −8 down.
The target in assay [14] is Dihydroorotate dehydrogenase (quinone), mitochondrial (Plasmodium falciparum (isolate 3D7)) (UniProt Q08210). Nature of the assay: PfDHODH enzyme inhibitors, primary screen, biochemical, C-terminal His tag, absorbance 600 nm (AID 1175).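 Also: recombinant parasite enzyme with a five histidine tag at its C terminus; test concentration not given here.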 The note with it: DCIP absorbance 600 nm, higher = more signal, called active from +8 up or from −8 down.
The nature of assay [15]: P. aeruginosa biofilm formation inhibitors, primary screen, strain PAO1, LB-PBS medium, absorbance 600 nm (AID 1176). Also: test concentration not given here. The note with it: P. aeruginosa PAO1 growth/biofilm, A600, 12 h; higher = more signal.
The nature of assay [16]: S. cerevisiae RM11-1a growth modifiers, primary screen, strain RM11-1a, OD600, basal, 24 h (AID 1177).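 Also: cultures grown under basal conditions with no added stressor; test concentration not given here.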 The note with it: OD600, 24 h, higher = more signal, called active from +8 up or from −8 down.
Assay [17] in a line: E. coli acrAB mutant growth effects, primary screen, E. coli filamentation inducers, strain DRC39, OD650, 24 h (AID 1178).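 Also: growth measured as culture turbidity by optical density at 650 nm; test concentration not given here.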 The following applies: higher = more signal, called active from +8 up or from −8 down.
Assay [18] can be described thus: E. coli acrAB mutant growth effects, primary screen, E. coli filamentation inducers, strain DRC39, OD650, 48 h (AID 1179).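 Also: screen aims at cell division blockers that make cells filament.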 The following applies: E. coli DRC39 delta-acrAB growth, higher = more signal, called active from +8 up or from −8 down.
Assay [19] is described as follows: RPMI8226 myeloma cell viability, profiling panel, resazurin fluorescence, basal, 24 h, PK04 Diversity Set (AID 1180).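 Also: RPMI8826 multiple myeloma cell line at 5000 cells per well; test concentration not given here.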 The following applies: higher = more signal.
The target of assay [20] is E3 ubiquitin-protein ligase XIAP (Homo sapiens) (UniProt P98170). As to the kind of experiment: XIAP binders, primary screen, biophysical, small-molecule microarray, fluorescence 635 nm (AID 1181).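 Also: score merges 667 nm emission and signal to noise over triplicate slides.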 The note with it: small-molecule microarray binding, higher = more signal.

Values joined by “and” are separate entries in the source; they are usually repeats but may differ in a detail not shown here. Equal entries are not always repeated. Active and inactive are the calls of the source. Unless noted, no rule for the calls is given here.

Sequence of Dihydroorotate dehydrogenase (quinone), mitochondrial (Plasmodium falciparum (isolate 3D7)) (Q08210 whole entry, looked up): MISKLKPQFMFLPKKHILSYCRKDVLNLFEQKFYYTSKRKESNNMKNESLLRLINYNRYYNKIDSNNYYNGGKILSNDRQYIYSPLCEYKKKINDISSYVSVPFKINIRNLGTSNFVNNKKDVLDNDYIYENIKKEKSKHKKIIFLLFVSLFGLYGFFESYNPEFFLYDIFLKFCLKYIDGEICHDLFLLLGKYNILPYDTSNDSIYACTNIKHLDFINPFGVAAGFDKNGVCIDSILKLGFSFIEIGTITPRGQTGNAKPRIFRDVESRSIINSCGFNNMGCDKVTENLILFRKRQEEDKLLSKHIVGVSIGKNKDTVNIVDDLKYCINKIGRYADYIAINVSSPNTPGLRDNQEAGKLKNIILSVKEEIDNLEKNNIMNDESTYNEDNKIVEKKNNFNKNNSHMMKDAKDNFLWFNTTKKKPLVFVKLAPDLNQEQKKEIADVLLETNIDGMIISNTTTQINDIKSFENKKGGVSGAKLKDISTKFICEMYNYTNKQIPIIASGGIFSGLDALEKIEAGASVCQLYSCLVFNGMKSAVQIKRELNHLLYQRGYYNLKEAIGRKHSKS
Sequence of E3 ubiquitin-protein ligase XIAP (Homo sapiens) (P98170 whole entry, looked up): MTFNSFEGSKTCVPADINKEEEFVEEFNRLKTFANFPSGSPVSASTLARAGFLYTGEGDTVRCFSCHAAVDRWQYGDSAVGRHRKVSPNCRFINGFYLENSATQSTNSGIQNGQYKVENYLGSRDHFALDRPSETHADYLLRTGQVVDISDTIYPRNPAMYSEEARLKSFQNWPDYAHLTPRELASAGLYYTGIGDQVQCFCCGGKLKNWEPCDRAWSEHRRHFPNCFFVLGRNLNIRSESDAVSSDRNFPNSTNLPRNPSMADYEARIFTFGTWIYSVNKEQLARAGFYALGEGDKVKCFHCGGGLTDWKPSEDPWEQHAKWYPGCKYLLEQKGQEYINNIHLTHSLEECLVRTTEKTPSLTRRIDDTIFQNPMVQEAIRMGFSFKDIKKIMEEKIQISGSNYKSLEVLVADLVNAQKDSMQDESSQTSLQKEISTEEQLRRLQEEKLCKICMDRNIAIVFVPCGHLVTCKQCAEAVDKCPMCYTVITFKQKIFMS

Regarding `C=CC[C@@H](O)c1ccc(OCCO)cc1`, the z-score in assay [1] was 0.589 and 0.923; in assay [2] it was -0.0396 and 0.764; in assay [3], 1.22 and 0.876; in assay [4], 1.17 and 1.23; in [5] it was 0.834 and -1.19; in [6], 1.28 and 1.15. In addition, the z-score in [7] was -0.53 (inactive) and 0.676 (inactive); in [8] it was 0.871 and 0.81; in assay [9], 0.00142 and 1.08; in [10] it was -0.707 (inactive) and -0.779 (inactive); in assay [11], -0.369 and -0.32; in assay [12], -5.91 (inactive) and -1.94 (inactive). Moreover, the z-score is -1.12 (inactive) and -0.281 (inactive) in [13]; 0.674 (inactive) and 0.945 (inactive) in assay [15]; -1.1 (inactive) and -1.56 (inactive) in assay [16]; 0.0207 (inactive) and 0.149 (inactive) in [17]; 0.433 (inactive) and 0.571 (inactive) in assay [18]; 0.0629 and 0.237 in assay [19]. Besides, the composite z-score in [14] was -0.744 (inactive) and -1.16 (inactive); in [20], -0.31 and -0.102.
Turning to `C=CCN(Cc1ccccc1)C(=O)C1N(c2ccc(CCO)cc2)C(=O)C2C(C(=O)O)C3C=CC21O3` (stereo not given), the z-score in [1] was 0.14 and -0.777; in [2] it was 0.103 and 0.408; in assay [3] it was -0.0042 and -0.474; in assay [4], 0.298 and 1.04; in assay [5], -0.6 and -0.438; in assay [6] it was 0.0701 and -0.213. For the same compound, the z-score in [7] was 0.543 (inactive) and 0.024 (inactive); in assay [8], -0.79 and 0.726; in [9], 1.09 and 0.0787; in assay [10], -1.06 (inactive) and -0.459 (inactive); in assay [11], -1.09 and -0.194; in assay [12], -0.627 (inactive) and -0.3 (inactive). The z-score in [13] was -0.724 (inactive) and -1.11 (inactive); in assay [15] it was 0.0279 (inactive) and 0.345 (inactive); in assay [16] it was 0.345 (inactive) and -0.744 (inactive); in assay [17], 0.522 (inactive) and 0.134 (inactive); in [18], 0.0943 (inactive) and -0.178 (inactive); in [19], -0.821 and -0.623. For the same compound, the composite z-score is 0.79 (inactive) and 0.0901 (inactive) in assay [14]; -0.0629 and -0.365 in assay [20].
Consider `CCOC(=O)CCN1C(=O)[C@H]2[C@H]3[C@H](O)[C@H](O)CC(=NNC(=O)OCC)[C@@H]3CC[C@H]2C1=O`, for which the z-score in assay [1] was 0.241; in assay [2], -0.0796; in [3], 0.076; in assay [4] it was -0.847; in assay [5], -0.314; in assay [6], -0.566. Besides, the z-score in assay [7] is -0.541 (inactive); in [8], 0.209; in assay [9], -0.479; in assay [10], -0.453 (inactive); in assay [11] it was -0.346; in assay [12], -0.762 (inactive). In addition, the z-score was -0.994 (inactive) in assay [13]; -0.531 (inactive) in [15]; -0.382 (inactive) in [16]; 0.202 (inactive) in assay [17]; 0.526 (inactive) in [18]; -1.74 in [19]. The composite z-score in assay [14] was -0.31 (inactive); in [20], 0.116.
Consider `CC(C)=NOCc1ccc(-c2cn([C@@H]3COC[C@H]3O)nn2)cc1`, for which the z-score in assay [1] was 0.0524; in [2], 0.371; in [3] it was 0.239; in assay [4], -0.812; in assay [5], 0.176; in assay [6], -0.32. For the same compound, the z-score in assay [7] is -0.0926 (inactive); in [8], 0.169; in [9] it was 1.43; in assay [10], -0.207 (inactive); in assay [11], -0.203; in assay [12], 0.313 (inactive). For the same compound, the z-score was 0.0429 (inactive) in assay [13]; -0.0691 (inactive) in assay [15]; -0.0292 (inactive) in [16]; 0.114 (inactive) in assay [17]; -0.0038 (inactive) in assay [18]; 0.106 in [19]. The composite z-score is -0.478 (inactive) in assay [14] and 0.0049 in [20].
On to `C[C@@H]1CC[C@H]2C(=O)O[C@H](CN=[N+]=[N-])CN2[C@H]1c1ccc(Br)cc1`, for which the z-score is -2.47 and 0.677 in assay [1]; -0.805 and -0.0793 in assay [2]; -2.75 and -0.113 in [3]; -3.4 and -0.0115 in assay [4]; -3.07 and 0.163 in [5]; -2.47 and 0.365 in [6]. The z-score in [7] is -0.136 (inactive) and 0.265 (inactive); in assay [8], -0.867 and 0.0245; in assay [9], -1.02 and 0.242; in assay [10] it was -0.854 (inactive) and 0.459 (inactive); in assay [11], -0.528 and 0.231; in assay [12] it was -3.44 (inactive) and -4.5 (inactive). For the same compound, the z-score in [13] is -0.586 (inactive) and 0.637 (inactive); in assay [15] it was 1.39 (inactive) and -0.0204 (inactive); in assay [16] it was -0.505 (inactive) and 1.67 (inactive); in assay [17], -0.686 (inactive) and -0.801 (inactive); in assay [18] it was -0.633 (inactive) and -1.31 (inactive); in assay [19], -1.38 and 0.417. Besides, the composite z-score in [14] was 0.41 (inactive) and 0.841 (inactive); in assay [20] it was 0.0871 and 0.277.

Values taken from PubChem BioAssay.
